The text below walks through data of PubChem BioAssay (NCI).

The panel holds about 83,000 compounds, 20% with a hit somewhere; the sample as a whole holds those more often.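 Assay: single dose, 48 h. Readout: percent growth (0 = no net growth; negative = cell death). Active: <10.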 Unmarked numbers belong to inactive results. Calls of active or inactive are those of the source.

Common to all, as to experiment: NCI-60 one-dose screen, 48 h (100 = growth as untreated, 0 = no growth, -100 = all killed)
Holding throughout (conditions): 10 µM unless noted

In assay [1] the test system is SR leukemia.
In assay [2] the test system is RPMI-8226 leukemia.
In assay [3] the test system is OVCAR-8 ovarian.
The subject of assay [4] is OVCAR-5 ovarian.
The test system of assay [5] is OVCAR-4 ovarian.
Assay [6] concerns SK-OV-3 ovarian.
The subject of assay [7] is IGROV1 ovarian.
Assay [8] deals with OVCAR-3 ovarian.
Assay [9] concerns HS 578T breast.
In assay [10] the test system is NCI/ADR-RES ovarian.
Assay [11] relates to T-47D breast.
The subject of assay [12] is BT-549 breast.
Assay [13] concerns MDA-MB-435 melanoma.
Assay [14] deals with SW-620 colon.
The subject of assay [15] is MCF7 breast.
Assay [16] deals with HCT-116 colon.
The test system of assay [17] is HCC-2998 colon.
Assay [18] has as its system KM12 colon.

For the compound `CCO/C=N/C1=C(C#N)C(c2ccc(F)cc2)c2sc3c(C)cccc3c2O1` (configuration not stated), the growth in [1] was 17.3%; in assay [2], 12.8%; in [3] it was 23.9%; in [4], 25.6%; in [5], 51%; in [6] it was 66.6%. The growth is 18.7% in assay [7]; -6.49% (active) in assay [8]; 24.6% in assay [9]; 12.1% in assay [10]; 62.1% in [11]; 20% in assay [12]. The growth was -31.2% (active) in assay [13]; 19.6% in [14]; 14.6% in assay [15]; 6.05% (active) in assay [16]; 18.7% in assay [17]; 8.6% (active) in assay [18].
Turning to `CCc1nn2c(C)cc(C)nc2c1Cc1ccc(/C=C/CN2CCN(CCOCCOCCN3CCN(C/C=C/c4ccc(Cc5c(CC)nn6c(C)cc(C)nc56)cc4)CC3)CC2)cc1`, the growth in assay [1] is -30.9% (active); in [2], -41.9% (active); in assay [3] it was 19.1%; in assay [4], 28.2%; in [5], 25.9%; in assay [6] it was 85.2%. Also, the growth is 4.6% (active) in assay [7]; -60.4% (active) in assay [8]; -39.4% (active) in assay [9]; 23.2% in [10]; -36.4% (active) in [11]; 79.7% in assay [12]. For the same compound, the growth in [13] is -78.3% (active); in assay [14], -50.4% (active); in assay [15] it was -85.8% (active); in assay [16], -84.1% (active); in [17], -61.9% (active); in assay [18], 35.2%.
For `N/C(=N\C(N)=N\c1nc2ccccc2s1)c1cccc(F)c1`, the growth is 48.4% [5 µM] in assay [1]; 84.4% [5 µM] in assay [2]; 98.9% [5 µM] in [3]; 102% [5 µM] in assay [4]; 133% [5 µM] in [5]; 93.9% [5 µM] in assay [6]. Moreover, the growth in assay [7] is 68.4% [5 µM]; in [8], 101% [5 µM]; in [9] it was 93.7% [5 µM]; in assay [10], 86.3% [5 µM]; in [11], 74.6% [5 µM]; in assay [12], 96.7% [5 µM]. The growth in assay [13] was 104% [5 µM]; in assay [14], 97.2% [5 µM]; in [15] it was 85.8% [5 µM]; in [16], 89.3% [5 µM]; in assay [17], 112% [5 µM]; in assay [18], 99.9% [5 µM].
Take `Cc1cc(C(NC(=O)CCCCCNc2cccc3c2C(=O)N(C2CCC(=O)NC2=O)C3=O)c2ccc3c(c2)OC(F)(F)O3)c(O)c2ncccc12` (configuration not stated): the growth in assay [1] is 26.2%; in assay [2], 34.7%; in [3], 38.6%; in assay [4] it was 73.2%; in [5] it was 73.1%; in assay [6] it was 109%. In addition, the growth was 37.5% in assay [7]; 38.3% in [8]; 37.7% in [9]; 104% in assay [10]; 67.6% in assay [11]; 36.6% in [12]. Moreover, the growth in assay [13] was 27.8%; in assay [14] it was 40.2%; in assay [15], 29.5%; in [16] it was 27.8%; in assay [17], 79.2%; in assay [18], 39.9%.
In the case of `CCCCCCCn1cc2c(NCCc3ccccc3)ncnc2n1`, the growth in assay [1] was 85.4%; in assay [2], 92.4%; in [3], 99.9%; in assay [4] it was 108%; in assay [5], 101%; in assay [6], 113%. Moreover, the growth in [7] is 97.5%; in assay [8], 121%; in [9], 88.5%; in assay [10], 98.7%; in [11], 94.5%; in assay [12], 100%. The growth in [13] is 96.6%; in assay [14], 92.8%; in assay [15], 86.9%; in assay [16], 96.6%; in assay [17], 116%; in assay [18], 97%.
For the compound `O=C(CSc1nnc(-c2ccc(Cl)cc2)n1-c1ccccc1)Nc1cccc(Cl)c1`, the growth in assay [1] was 21.4%; in assay [2], 34.5%; in assay [3] it was 62.4%; in assay [4], 71.7%; in [5], -5.99% (active); in [6], 126%. In addition, the growth in [7] was 46.7%; in assay [8] it was 82%; in assay [9], 54.4%; in assay [10] it was 50.4%; in assay [11], 48.2%; in [12], 61.6%. Besides, the growth in assay [13] was 72.9%; in assay [14] it was 49.8%; in assay [15], 65.1%; in assay [16], 12.8%; in assay [17] it was 83.8%; in assay [18], 71.9%.
Consider `O=C(CN1CCN(c2cc(=O)n(-c3ccccc3)c3ccccc23)CC1)Nc1nc(-c2ccccc2)cs1`, for which the growth in assay [1] is 51.3%; in assay [2], 46.2%; in assay [3], 69.8%; in assay [4] it was 94.1%; in assay [5], 23.3%; in assay [6], 70.7%. Besides, the growth in [7] is 67.5%; in assay [8], 72.5%; in assay [9] it was 82.9%; in assay [10], 62.7%; in [11] it was 16.6%; in assay [12] it was 67.1%. The growth was 73.4% in assay [13]; 68.6% in [14]; 27.6% in assay [15]; 53.4% in assay [16]; 81.8% in assay [17]; 63% in assay [18].
For `C#C[C@]1(O)CC[C@H]2[C@@H]3CC=C4c5sc(-c6ccc7c(c6)OCO7)nc5CC[C@]4(C)[C@H]3CC[C@@]21C`, the growth is 16.9% in assay [1]; -15.3% (active) in [2]; 30.2% in assay [3]; 36.3% in [4]; 34.9% in assay [5]; 52.3% in assay [6]. Besides, the growth is 34.8% in assay [7]; -13.2% (active) in assay [8]; -9.35% (active) in assay [9]; 39.2% in assay [10]; 41.5% in assay [11]; 26.1% in [12]. The growth in assay [13] is -6.66% (active); in assay [14], 2.53% (active); in assay [15] it was -1.98% (active); in assay [16], -9.63% (active); in assay [17] it was 34%; in [18] it was 14%.
Turning to `O=C(NNc1nc2cc(F)c(F)cc2n2cccc12)c1cnccn1`, the growth in [1] is 15.3%; in assay [2], 30.5%; in [3] it was 16.6%; in assay [4], 41.2%; in [5], 20.3%; in assay [6], 30.5%. In addition, the growth in [7] was 19.5%; in assay [8], 35.6%; in assay [9], 75.5%; in assay [10], 2.66% (active); in assay [11], 13.6%; in assay [12] it was 43.7%. Further, the growth in [13] is 37.1%; in [14], 27.4%; in [15], 14%; in assay [16] it was 17.5%; in assay [17], 40.9%; in assay [18] it was 22.3%.
